Measurements taken from paper PMC4552634, “A New Set of Chemical Starting Points with Plasmodium falciparum Transmission-Blocking Potential for Antimalarial Drug Discovery” (PLoS ONE, 2015).
Screen size: about 13,000 compounds; about 3,200 (25%) showed an effect of 50% or more. The list shows a part of the results.

Test system: P. falciparum stage V gametocytes
Set-up: BacTiter-Glo ATP luminescence viability of purified stage V gametocytes in 384-well plates, per cent inhibition versus DMSO
Settings: 48 h, 5 µM; inhibitor

CCC[C@@H]([C@@H](CC1CCCCC1)C(=O)N[C@@H](CCCCNS(C)(=O)=O)C(=O)Nc1nccs1)N(O)C=O [TCMDC-138143]
% Inhibition: 41.43%

Oc1cccc(Nc2ccnc3cc(-c4cc5ccccc5o4)ccc23)c1 [TCMDC-138287]
% Inhibition: -55.42%

O=C(NCc1cccc(CN2CCOCC2)c1)c1cc(Br)cc(N2CCN(c3ccncc3)CC2)c1 [TCMDC-135152]
% Inhibition: 69.44%

CNC(=O)c1ccccc1Nc1nc(Nc2cccnc2)ncc1C [TCMDC-134211]
% Inhibition: 33.23%

CCCCOc1cc(CNCCCCCCNCc2cc(OCCCC)cc3ccccc23)c2ccccc2c1 [TCMDC-137824]
% Inhibition: 36.59%

COc1ccc(-n2c(=O)c3c(n4c(SC(C)C)nnc24)-c2ccccc2CC32CCCCC2)cc1 [TCMDC-125706]
% Inhibition: 19.59%

O=C(N[C@@H](Cc1ccccc1)C(=O)NC1CCCCCC1)c1ccc(O)c(-c2cccc(C(F)(F)F)c2)c1 [TCMDC-140813]
% Inhibition: 18.86%

Cc1ccc(CNC(=O)[C@H](Cc2ccccc2)Nc2cc(C)nc(NCC3CCCCC3)n2)cc1 [TCMDC-134932]
% Inhibition: -13.97%

Brc1cccc(Nc2nccc(Nc3ccc(Oc4ccccc4)cc3)n2)c1 [TCMDC-138559]
% Inhibition: 9.5%

Cc1c(F)cc(C(=O)NC2CC2)cc1-c1ccc2c(cnn2S(=O)(=O)c2ccc(Cl)s2)c1 [TCMDC-135232]
% Inhibition: 32.9%

O=c1cc(NCCC(CNCc2ccoc2)NCc2cc(Br)cc(Br)c2)[nH]c2ccccc12 (centres unmarked) [TCMDC-140343]
% Inhibition: 58.98%

Cc1cc2nc(-c3cc(-c4cccc(NS(C)(=O)=O)c4)cnc3N)[nH]c2cc1C [TCMDC-133558]
% Inhibition: -28.88%

CCOc1ccc(S(=O)(=O)N(C)c2ccc(OCC(=O)Nc3nccs3)cc2)cc1 [TCMDC-123622]
% Inhibition: 21.93%

CC[C@@H]([C@@H](CC(C)C)C(=O)N[C@@H](CCCCNC(=O)OCc1ccccc1)C(=O)Nc1ccccn1)N(O)C=O [TCMDC-137163]
% Inhibition: 20.28%

COc1ccc(NC(=O)/C=C/c2ccccc2Cl)cc1OCCN1CCC(NCc2cccnc2)CC1 [TCMDC-140758]
% Inhibition: -13.35%

Cn1ccnc1CCC(=O)Nc1ccc(Cl)cc1C(=O)Nc1ccc(Cl)cc1 [TCMDC-136703]
% Inhibition: 12.32%

COc1ccc2nc(-c3ccccc3)cc(NN=Cc3ccc([N+](=O)[O-])cc3)c2c1 [TCMDC-142045]
% Inhibition: 15.04%

CN(C)c1ccc(CN2CCC(CNC(=O)c3cc(-c4ccccc4Cl)cs3)C2)cc1 (centres unmarked) [TCMDC-134455]
% Inhibition: 49.98%

COc1cccc(Cc2cnc3nc(N)nc(N)c3c2C)c1 [TCMDC-138060]
% Inhibition: -3.76%

O=C(CCc1ccccc1)NC(c1ccc(Cl)cc1)c1ccc2cccnc2c1O (centres unmarked) [TCMDC-123537]
% Inhibition: 82.06%

O=C(Nc1ccc2c(c1)CCC2)N[C@H]1CCN(Cc2ccc(OCCCN3CCCCC3)cc2)C1 [TCMDC-141790]
% Inhibition: 89.55%

Cc1[nH]c(C)c(-c2ccc(Oc3ccc(Cl)c(Cl)c3)cc2)c(=O)c1Cl [TCMDC-137396]
% Inhibition: 73.66%

Cc1onc(-c2c(Cl)cccc2Cl)c1C(=O)N1CCc2cc3nccc(N4CCN5CCC[C@H]5C4)c3cc21 [TCMDC-140048]
% Inhibition: 3.329%

O=C(/C=C/c1ccc(Cl)cc1)NCCCCCN1CCN(C(=O)Nc2ccc(Cl)c(C(F)(F)F)c2)CC1 [TCMDC-136093]
% Inhibition: 12.32%

Cc1nn(-c2ccnc3cc(Cl)ccc23)c(C)c1C(=O)NCc1cc(Cl)cc(Cl)c1 [TCMDC-134231]
% Inhibition: -2.069%

N#Cc1cc([N+](=O)[O-])ccc1-n1nc(-c2cccc(Cl)c2)n(Cc2ccco2)c1=S [TCMDC-134717]
% Inhibition: 102.9%

Cc1ccc(-c2nc3ccccc3o2)cc1NCc1cc(Cc2ccccc2)ccc1O [TCMDC-125705]
% Inhibition: -21.71%

CN(C)Cc1ccc(-c2cccc(NC(=O)c3ccc(Cl)cc3)c2)cc1 [TCMDC-132632]
% Inhibition: 4.982%

COc1cc2c(cc1S(=O)(=O)c1ccc(NC(=O)c3cc4ccccc4s3)cc1)CCN(C)CC2 [TCMDC-133789]
% Inhibition: 17.23%

COc1ccc(O)cc1Cc1cnc2nc(N)nc(N)c2c1C [TCMDC-137498]
% Inhibition: -65.52%

COc1c(C2CCN(CCCCNC(=O)c3ccc(-c4ccc(C#N)cc4)cc3)CC2)ccc2c1C(C)(C)CCC2(C)C [TCMDC-135481]
% Inhibition: 92.96%

O=C(Nc1ccccc1)N(Cc1ccc(-c2cccc(CNC3CCCC3)c2)cc1)C1CCN(Cc2ccccc2)CC1 [TCMDC-140601]
% Inhibition: 107.8%

C[C@@H](N)C#Cc1cc2c(Nc3ccc(OCc4cccc(F)c4)c(Cl)c3)ncnc2s1 [TCMDC-134655]
% Inhibition: 18.43%

O=C(NCCCCCN1CCC(c2c[nH]c3ccccc23)CC1)Nc1ccc(I)cc1 [TCMDC-139165]
% Inhibition: -24.33%

CCCc1cc(OC)c(C[C@@H]2c3cc(O)c(Cl)cc3CCN2C)cc1OC [TCMDC-138128]
% Inhibition: -6.481%

O=C(NCCCCN1CCCC2c3cccc(O)c3CCC21)c1ccc(-c2ccccc2)cc1 (stereo not drawn) [TCMDC-139080]
% Inhibition: 37.51%

O=C(Nc1cccc(OC2CCN(Cc3ccccc3)CC2)c1)c1ccc([N+](=O)[O-])cc1 [TCMDC-139543]
% Inhibition: 0.689%

COc1cc(C)cc(CN2CCC(Cc3ccccc3)CC2)c1O [TCMDC-124540]
% Inhibition: -75.55%
